Here are results for 14 compounds from PubChem BioAssay (EPA / NIEHS).

Each structure is given as a SMILES string. Inconclusive results are not listed. Where a structure was tested more than once in an assay, its records may differ in their call. The source made the active and inactive calls. Rule for the calls: active = hit-call score of the fitted dose curve at least 0.9, where 1 is the maximum; inconclusive = response in the unintended direction; inactive = score below 0.9.

The assay deals with zebrafish Thyroid Hormone Receptor alpha (TRa), thraa (gene 30670) (UniProt Q98867). The assay can be described thus: ATG_zfTRa_XSP2: Attagene TRANS-FACTORIAL Multi-Species (XSP1) HepG2 Assay for zebrafish Thyroid Hormone Receptor alpha (TRa) (AID 2283832).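 Note: actives raise zebrafish TRa-Gal4 reporter transcript above DMSO baseline.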 Here is the method: ATG_XSP2_multi-species_TRANS is a cell-based, multiplexed assay created by modifying the existing Attagene TRANS-FACTORIAL system to include a panel of nuclear receptors from some or all the following species: human (Homo sapiens), mouse (Mus musculus), frog (Xenopus laevis), zebrafish (Danio rerio), chicken (Gallus gallus), and turtle (Chrysemys picta). The ECOTOX-FACTORIAL format uses HepG2, a human liver cell line, with measurements taken at 24 hours after chemical dosing in a 24-well plate. Xsp2 included 3 nM 6-alpha-fluorotestosterone and 1.5 nM norgestrel to stimulate the androgen receptor.ATG_zfTRa_XSP2 is one of 29 assay components measured or calculated from the ATG_XSP2_multi-species_TRANS assay. It is designed to make measurements of mRNA induction, a form of inducible reporter, as detected with fluorescence intensity signals by Reverse transcription polymerase chain reaction (RT-PCR) and Capillary electrophoresis technology.The assay endpoint ATG_zfTRa_XSP2 was analyzed in the positive analysis fitting direction relative to DMSO as the negative control and baseline of activity. Using a type of inducible reporter, measures of mRNA for gain-of-signal activity can be used to understand the reporter gene at the transcription factor-level as they relate to the gene TR. Furthermore, this assay endpoint can be referred to as a primary readout, because this assay has produced multiple assay endpoints where this one serves a reporter gene function. To generalize the intended target to other relatable targets, this assay endpoint is annotated to the nuclear receptor intended target family, where the subfamily is non-steroidal.
zebrafish Thyroid Hormone Receptor alpha (TRa), thraa (gene 30670), sequence (Q98867 whole entry, looked up, the tested form may be a part): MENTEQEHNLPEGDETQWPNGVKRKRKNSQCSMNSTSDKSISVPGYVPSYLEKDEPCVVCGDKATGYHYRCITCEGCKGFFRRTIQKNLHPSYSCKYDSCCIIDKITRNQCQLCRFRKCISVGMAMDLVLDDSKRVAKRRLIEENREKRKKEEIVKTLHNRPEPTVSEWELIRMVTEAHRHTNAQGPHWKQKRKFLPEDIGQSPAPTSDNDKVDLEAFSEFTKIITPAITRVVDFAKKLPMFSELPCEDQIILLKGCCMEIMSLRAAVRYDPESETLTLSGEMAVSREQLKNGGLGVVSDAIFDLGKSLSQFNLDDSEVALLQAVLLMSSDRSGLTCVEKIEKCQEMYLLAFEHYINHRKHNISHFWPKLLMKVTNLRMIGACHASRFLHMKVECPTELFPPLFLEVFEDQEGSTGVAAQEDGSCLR
Human liver HepG2 cells are transiently transfected with multiple reporter transcription units (MRTUs) in 6-well plates using FuGene 6 reagent (Roche; 3 ml FuGene/1 mg DNA). The MRTU constructs are regulated by a cis-regulating element (promoter). […] A major difference between the CIS and TRANS system is that in CIS activities of endogenous TFs are measured, whereas the TRANS assay evaluates changes in activities of exogenous, chimeric NR-Gal4 proteins. […] At the end of 24 hour incubation, total RNA was isolated using TriZol reagent (Invitrogen). The isolated RNA is then reverse-transcribed using oligo(dT) primer and Mo-MLV reverse transcriptase (Invitrogen) with DNAse I (Ambion) treatment for 30 min. The one-tenth of the produced cDNA was amplified by PCR using Taq DNA polymerase (Invitrogen) and two reporter sequence-specific primers. The PCR products were fluorescently labeled by primer extension with 6-arboxyfluorescein (6-FAM) 5'-labeled reporter sequence-specific primer (2 min at 95 C, 20 s at 68 C and 10 min at 72 C) and these products were digested with 5U of HpaI (New England Biolabs) for 2h at 37 C. The fragments were purified using Qiaquick PCR columns (Qiagen), analyzed on an ABI 3130xL genetic analyzer (Applied Biosystems) with peak positions identified by using a set of X-rhodamine (ROX)-labeled MapMarker1000 molecular weight standards (BioVentures). The raw capillary electrophoresis data was processed using Attagraph software (Attagene).
With `CC(C)(C)c1cc(O)ccc1O`, the AC50 is 54.9 µM (active).

Take `CC12CC1(C)C(=O)N(c1cc(Cl)cc(Cl)c1)C2=O` (stereo not given): the compound was called inactive.

For the compound `CC(C)C1CCC(Cc2ccc(Cl)cc2)C1(O)Cn1cncn1` (stereo not given), the outcome was inactive.

As for `C[C@]12CCC(=O)C[C@@H]1CC[C@@H]1[C@@H]2CC[C@]2(C)[C@@H](O)CC[C@@H]12`, the call was inactive.

Turning to `CC1(C)CCC(Cc2ccc(Cl)cc2)C1(O)Cn1cncn1` (stereo not given), the result was inactive.

As for `COP(=O)(OC)O/C(=C\Cl)c1cc(Cl)c(Cl)cc1Cl`, the outcome was inactive.

With `Oc1ccc(-c2ccccc2)cc1`, the compound was classed as inactive.

With `CC(=O)C=C(C)C`, the outcome was inactive.

For the compound `O=C1C2(Cl)C3(Cl)C4(Cl)C(Cl)(Cl)C5(Cl)C3(Cl)C1(Cl)C5(Cl)C24Cl` (stereo not given), the compound was classed as inactive.

Turning to `C[C@H]1CCCC(=O)CCC/C=C/c2cc(O)cc(O)c2C(=O)O1`, the compound was called inactive.

`Oc1c(I)cc(I)cc1I`: the outcome was inactive and the AC50 was 100 µM (active).

For the compound `C[C@]12CC[C@H](O)CC1=CC[C@@H]1[C@@H]2CC[C@]2(C)C(=O)CC[C@@H]12`, the outcome was inactive.

Take `O=S(=O)(c1ccc(Cl)cc1)c1ccc(Cl)cc1`: the outcome was inactive.

For `Clc1ccc(C2(Cn3cncn3)CC(Br)CO2)c(Cl)c1` (stereo not given), the call was inactive.

For orientation: AC50 means the concentration at which the activity in the assay is half-maximal.
